The text below walks through data of PubChem BioAssay AID1851 (National Center for Advancing Translational Sciences (NCATS), 2009).

The campaign covered roughly 16,000 compounds. About 4,000 (25%) were called active. Roughly 26% stayed inconclusive and do not appear here. A selection follows. Unmarked numbers belong to inactive results. The call rests on the fitted dose curve; in most records, active means well fitted curve in the direction sought with a large enough effect; inconclusive means small, poorly fitted or top-dose-only effect, or effect the other way; inactive means no such curve, though single readings can be large or run the other way.
On the % scale 0 is the no-effect control and ±100 the full control effect.

The target of the assay is Cytochrome P450 2C9 (Homo sapiens) (UniProt P11712). Description: Cytochrome panel assay with activity outcomes. The settings on record: recombinant CYP, pro-luciferin dealkylation, luminescence, p450-cyp2c9; series mostly up to 57.1 µM; activity, negative = inhibition: at the top concentration.
Chain of Cytochrome P450 2C9 (Homo sapiens) (P11712 whole entry, looked up): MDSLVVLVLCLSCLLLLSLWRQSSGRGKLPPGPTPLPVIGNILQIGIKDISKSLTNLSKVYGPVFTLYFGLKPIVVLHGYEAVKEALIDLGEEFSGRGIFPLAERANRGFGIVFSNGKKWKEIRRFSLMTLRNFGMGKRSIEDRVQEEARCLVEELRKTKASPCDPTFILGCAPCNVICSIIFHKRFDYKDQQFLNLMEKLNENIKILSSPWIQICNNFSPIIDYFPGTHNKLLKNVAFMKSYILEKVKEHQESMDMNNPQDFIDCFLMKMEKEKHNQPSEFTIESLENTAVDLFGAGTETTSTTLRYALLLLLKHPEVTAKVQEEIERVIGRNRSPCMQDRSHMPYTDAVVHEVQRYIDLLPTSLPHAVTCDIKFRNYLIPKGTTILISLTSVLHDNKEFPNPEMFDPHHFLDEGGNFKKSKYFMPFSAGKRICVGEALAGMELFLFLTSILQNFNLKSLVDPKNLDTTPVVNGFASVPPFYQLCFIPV
As for `CCCn1c(=O)c2[nH]c(-c3ccc(OCC(=O)NCCN)cc3)nc2n(CCC)c1=O`, the “activity, negative = inhibition” value was -17.5%.

Take `CC(C)(C)C(=O)NC(Nc1cccc2cccnc12)C(Cl)(Cl)Cl` (configuration not stated): the AC50 was 1.26 µM (active).

Consider `CC(C)c1ccc2nc3sc(C(=O)N4CCc5ccccc5C4)c(N)c3cc2c1`, for which the AC50 is 4.47 µM (active). For the compound `Cc1cc(C)c[n+](CC(=O)c2cc3ccccc3oc2=O)c1`, the “activity, negative = inhibition” value was 1.98%. In the case of `CC(C)OC(=O)CN1CCN(C2c3ccccc3-c3ccccc32)CC1`, the AC50 is 14.1 µM (active). As for `CC(C)CN1CCC2(CC1)CCN(S(=O)(=O)c1ccccc1)CC2`, the “activity, negative = inhibition” value was 2.64%.

With `COc1ccc(-c2cc(C(=O)Nc3nc4c(C)cccc4s3)c3ccccc3n2)cc1OC`, the AC50 is 2.51 µM (active).

For the compound `C[C@@]1(C(=O)O)CCC[C@@H]1C(=O)O`, the activity, negative = inhibition was 2.33% [at 11.4 µM]. On the same count and under the same terms, with `COC(=O)C/C=C\[C@@H](C)[C@@H](/C=N\OC[C@@H](O)[C@H]1O[C@H]2OC(C)(C)O[C@H]2[C@@H]1O)NS(=O)(=O)c1ccc(C)cc1` the figure was 2.11% [at 11.4 µM]; with `Cc1cc(N)n(-c2ccccc2)n1`, 1.19%. Turning to `COc1ncnc(NS(=O)(=O)c2ccc(N)cc2)c1OC`, the activity, negative = inhibition is 45.6% [at 25.6 µM]. For `COc1ccc(-c2nc3cnc(Nc4cccc(OC)c4)nc3n(Cc3cccs3)c2=O)cc1`, the “activity, negative = inhibition” value is -0.306%. On to `CC1(C)CC(=O)c2c(Cc3ccccc3)n[nH]c2C1`, for which the AC50 is 14.1 µM (active). As to `CC(/C=C/c1ccccc1)=N/NC(=O)CNC(=O)c1ccc2c(c1)OCO2`, the “activity, negative = inhibition” value was -26%. Same read-out and setting: with `COc1ccc(C(OCCN2CCC[C@@H](C(=O)O)C2)(c2ccc(OC)cc2)c2ccc(OC)cc2)cc1` the figure was 14.7%; with `O=C(O)C(Cc1cccs1)C(=O)O`, -6.54% [at 11.4 µM]; with `COC(=O)[C@H](C)NC(=O)C/C=C\[C@@H](C)[C@H]1C=C[C@H](O)[C@@H](CO)O1`, -20.2% [at 11.4 µM]. Turning to `COc1ccc(C(C)(C)C)cc1NC(=O)c1cncc(Br)c1`, the AC50 is 20 µM (active).

For `CS(=O)(=O)N1CCN(c2ccc([N+](=O)[O-])c(NCc3ccccc3)c2)CC1`, the AC50 was 12.6 µM (active). Consider `COc1ccccc1CNc1ncncc1-c1ccccc1Cl`, for which the activity, negative = inhibition was -27.8% [at 2.29 µM].

With `CCc1ccccc1NC(=O)CSc1nc(-c2ccccc2)nn1C(=O)c1cccc([N+](=O)[O-])c1`, the AC50 is 0.447 µM (active). On to `O=C(O)c1ccc(C(=O)c2ccccc2)c(C(=O)O)c1`, for which the activity, negative = inhibition was 21.8% [at 11.4 µM].

As for `CCOC(=O)c1cnc(-c2ccccc2)nc1Oc1ccccc1`, the AC50 is 6.31 µM (active).

Take `COc1ccc(-c2ccc3c(n2)CCCN3C[C@H](O)CN2CCCc3nc(C)c(C)cc32)cc1`: the AC50 is 3.98 µM (active).

Consider `COc1ccc2c(c1)C(=NN)c1cc(OC)ccc1-2`, for which the AC50 was 3.55 µM (active).

For the compound `O=C(/C=C\C=C/c1ccc2c(c1)OCO2)N1CCCCC1`, the activity, negative = inhibition was -34.7% [at 25.6 µM]. Regarding `COCCn1c(=O)c(C)nc2cnc(Oc3cccc(Cl)c3)nc21`, the concentration at half-maximal activity (AC50) was 12.6 µM (active). With `COc1ccc(N(C)S(=O)(=O)c2ccc3c(c2)CCC(=O)N3)cc1`, the “activity, negative = inhibition” value was 8.61%.

As for `O=C(NC1CCCCC1)C(c1cccs1)N(C(=O)C(F)(F)F)c1ccccc1` (configuration not stated), the AC50 is 1.58 µM (active).

Regarding `O=C(O)CSc1cc(C(F)(F)F)nc(-c2ccccn2)n1`, the “activity, negative = inhibition” value was -7.48%. Take `CC1=C(C#N)C(Nc2ccc(Cl)cn2)(C(F)(F)F)C(=O)N1` (configuration not stated): the AC50 was 14.1 µM (active).

Take `CCCOc1ccc(C(=O)NNC(=S)NC(=O)CC)cc1`: the “activity, negative = inhibition” value was -24.3%. Regarding `CS(=O)(=O)N1CCN(c2ccc(C(=O)NC3C4CC5CC(C4)CC3C5)cc2[N+](=O)[O-])CC1` (configuration not stated), the AC50 was 12.6 µM (active). As to `c1ccc(CCCNc2nnnc3ccccc23)cc1`, the activity, negative = inhibition was -19.1% [at 11.4 µM]. The same measure, in the same setting: with `CCCCn1cnc2c(c(CC#N)nn2-c2ccccc2)c1=N` the figure was -11.5% [at 11.4 µM]. On to `CC(=O)NNC(=O)N1Cc2ccccc2Oc2ccc(Cl)cc21`, for which the “activity, negative = inhibition” value was -14.7%. With `CCOc1ccc(-c2nnc3ccc(SCC(=O)NCc4ccco4)nn23)cc1`, the AC50 – broadly, the midpoint of the concentration-response curve, whichever way the signal moves – was 11.2 µM (active). In the case of `CN(C)c1nc(N)c(C(=O)N=C(N)N)nc1Cl`, the “activity, negative = inhibition” value was -9.29%.

`COc1ccccc1-c1nc(N2CCN(C)CC2)c2ccccc2n1`: the activity, negative = inhibition was 11.5% [at 2.29 µM]. On the same count and under the same terms, with `Cc1ccccc1CN1C2=NCCN2C(=O)C2=C1CCN(Cc1ccccc1)C2` the figure was -1.36% [at 11.4 µM]; with `Cc1cnc2cc(Cl)ccc2c1SCC(=O)O`, 3.69% [at 11.4 µM]; with `CC[C@@H](c1ccccc1)n1c(=O)n2n(c1=O)[C@H]1[C@H](O)[C@H]3O[C@@H]3/C(=N/OCc3ccccc3)[C@@H]1CC2`, -21.9% [at 11.4 µM]. Consider `COn1c(SCc2ccc(C)cc2C)nc2ccccc2c1=O`, for which the half-maximal activity concentration (AC50) is 0.282 µM (active). On to `CN(Cc1ccco1)c1ccnc(-c2cccc(NS(C)(=O)=O)c2)n1`, for which the activity, negative = inhibition was -11.7% [at 2.29 µM].

As for `C/C(CC(=O)NC1CCCC1)=N\NC(=O)Cc1cccs1`, the “activity, negative = inhibition” value was -10.1%. Still for that read-out and setting: with `NC(=O)Nc1n[nH]c(-c2ccccc2)n1` the figure was -4.69% [at 11.4 µM]; with `COC(=O)C/C=C\[C@H](C)[C@H](CO)NS(=O)(=O)c1ccc(C)cc1`, 0.902% [at 11.4 µM]. In the case of `C=CCNCCCCOc1c(Cl)cc(C)cc1Br`, the “activity, negative = inhibition” value is 28.8%. As for `NCCS(=O)O`, the “activity, negative = inhibition” value is 8.02%. In the case of `C/C(=N/NS(=O)(=O)c1ccc(C)cc1)c1cccc(NC(=O)c2cccc(Cl)c2)c1`, the AC50 was 3.98 µM (active).

As to `CCCCN(C)Cc1c(C)[nH]c2ccc(Cl)cc2c1=O`, the “activity, negative = inhibition” value is -23.2%.

`COCCNc1nc(-c2ccc(N(C)C)cc2)nc2ccccc12`: the activity, negative = inhibition is 8.62% [at 2.29 µM]. As to `CCOC(=O)N1CCN(C(=O)C(C)SCc2ccccc2)CC1` (configuration not stated), the AC50 is 3.55 µM (active). `CN(C)C(=O)/N=N\C(=O)N(C)C`: the “activity, negative = inhibition” value is -6.5%. On to `COc1cccc(Cn2c(=O)c(-c3cccc(C#N)c3)nc3cnc(Nc4ccccc4)nc32)c1`, for which the AC50 entry is “inactive”. Take `COc1ccccc1NC(=O)CCN1C(=O)C2CC=C(Cl)CC2C1=O` (configuration not stated): the “activity, negative = inhibition” value was 19.4%. In the case of `CCn1c(O)c(/C=N/N=C2CCCC2)c2ccc(C3=NNC(=O)CC3)cc21`, the “activity, negative = inhibition” value was 2.05%. For `COc1ccc2c(c1)c(CC(=O)OCC(=O)O)c(C)n2C(=O)c1ccc(Cl)cc1`, the activity, negative = inhibition is -5.28% [at 25.6 µM].

Take `O=C(CN1CCN(S(=O)(=O)c2ccc(F)cc2)CC1)Nc1ccc(Cl)c(C(F)(F)F)c1`: the “activity, negative = inhibition” value was -23.9%.

As to `C[C@@](N)(Cc1c[nH]c2ccccc12)C(=O)O`, the activity, negative = inhibition is -9.29% [at 11.4 µM].

As for `c1ccc(C(CCN2CC3CCC(CC3)C2)c2ccccc2)cc1`, the activity, negative = inhibition is 8.36% [at 11.4 µM]. Same read-out and setting: with `CSc1nc(N)c2ncn([C@@H]3O[C@@H](COP(=O)(O)OP(=O)(O)O)[C@@H](O)[C@H]3O)c2n1` the figure was 8.4%; with `CN1CCN(c2nc(-c3ccccc3C(F)(F)F)nc3ccccc23)CC1`, 1.94% [at 2.29 µM]. `COc1ccc(NC(=O)N2CC3(CCN(C(=O)c4cnccn4)CC3)C2)cc1`: the “activity, negative = inhibition” value was 7.59%. Same read-out and setting: with `COc1ccccc1CNc1ccnc(-c2ccccc2OC)n1` the figure was -5.44% [at 2.29 µM]. `N#Cc1cccc(NC(=O)N2CCC3(CC2)CCN(C(=O)c2csnn2)CC3)c1`: the “activity, negative = inhibition” value was 8.22%. Still for that read-out and setting: with `Cc1ccccc1S(=O)(=O)O[C@@H]1NS(=O)(=O)c2ccccc21` the figure was 20.8% [at 11.4 µM].

`ON(CCc1ccccn1)Cc1ccccc1`: the activity, negative = inhibition is -2.37% [at 11.4 µM].

`O=S(=O)(C=C(c1ccccc1)c1ccccc1)c1ccccc1`: the AC50 is 7.08 µM (active). For `Cc1cc(NCCO)c2ccccc2n1`, the “activity, negative = inhibition” value is -11.5%. With `Cc1nc2cnc(N3CCOCC3)nc2n(C)c1=O`, the “activity, negative = inhibition” value is -21.1%.

Turning to `COC(=O)c1cc2c(ccn2-c2ccc(F)cc2)n1CC(C)C`, the AC50 was 10 µM (active). On to `CC(C)C(=O)Nc1cc2c(cc1C(=O)c1ccccc1)OCCO2`, for which the AC50 is 8.91 µM (active). For `CCN1C(=O)[C@H]2[C@H]3[C@H](O)[C@H](O)C/C(=N/O[C@@H](C)c4cn([C@H]5COC[C@H]5O)nn4)[C@@H]3CC[C@@H]2C1=O`, the activity, negative = inhibition was 9.59% [at 11.4 µM]. On the same count and under the same terms, with `CN(C)CCNS(=O)(=O)N(C)C` the figure was 11.3% [at 11.4 µM]. For `CN(C)C(=O)c1cn(N(C)c2ncc(C(F)(F)F)cc2Cl)c(=O)c2ccccc12`, the AC50 is 2.82 µM (active). With `OCCCN=C1CCCCC1`, the activity, negative = inhibition is -11% [at 11.4 µM]. Still for that read-out and setting: with `Cc1cc2nc([C@H](C)C(=O)c3ccc(Cl)cc3)c(=O)[nH]c2cc1C` the figure was -26.4% [at 11.4 µM]. Still for that read-out and setting: with `O=C(Nc1cccc2nsnc12)c1ccc(-c2cccc(Cl)c2)o1` the figure was -23.8%. In the case of `Cc1cnc(CNc2ncncc2-c2cccc(C#N)c2)cn1`, the activity, negative = inhibition was -1.84% [at 2.29 µM]. Regarding `Cc1oc(=O)c(NC(=O)c2ccccc2)cc1C(=O)c1ccccc1`, the AC50 is 12.6 µM (active).

Turning to `CCOC(=O)N1CCC(NC(=O)CCC(=O)N2CCOc3ccccc32)CC1`, the “activity, negative = inhibition” value is -15.9%. Turning to `Cn1cccc1C(=O)N1CCC2(CC1)CN(c1ccncc1)C2`, the AC50 is 5.01 µM (active).

For `CC1(C(=O)CSc2nc3ccccc3s2)CCC(=O)O1` (configuration not stated), the “activity, negative = inhibition” value is -21.7%. Turning to `COc1cccc(NC(=O)CSc2nc3ccccc3cc2Cc2ccccc2)c1`, the AC50 is 6.31 µM (active). Regarding `COc1ccccc1CNc1nc(-c2ccccc2CN(C)C)nc2ccccc12`, the “activity, negative = inhibition” value is 5.51% [at 2.29 µM].

Turning to `COc1ccc(C2=NC(C(F)(F)F)(C(F)(F)F)c3c(n(C)c(=O)n(C)c3=O)N2)cc1`, the AC50 is 8.91 µM (active). Still for that read-out and setting: with `CC1(C)CC(=O)C2=C(C1)N(Cc1ccccc1)C(=O)C2(O)C(F)(F)F` (configuration not stated) the entry was “inactive”. For the compound `N[C@@](CCc1ccccc1)(C(=O)O)c1ccccc1`, the activity, negative = inhibition is -3.36% [at 11.4 µM]. Same read-out and setting: with `CC(=O)NCCNc1nc(-c2ccc(N(C)C)cc2)nc2ccccc12` the figure was -16.1% [at 2.29 µM].

Take `Cc1ccc(S(=O)(=O)NC(=O)CSc2nc3ccccc3s2)cc1`: the AC50 was 2.51 µM (active). On the same count and under the same terms, with `Cc1c(-c2ccc(F)cc2)nc(N)c(C#N)c1-c1cccs1` the figure was 1.58 µM (active). As to `COC(=O)c1cccc(NC(=O)CCCOc2ccccc2)c1`, the AC50 was 3.16 µM (active). Take `Cc1ccc(-n2ncc(N(C)C)c(Cl)c2=O)cc1`: the AC50 entry is “inactive”.

Take `O=C(O)Cn1c(-c2ccccc2)nc2ccccc21`: the “activity, negative = inhibition” value was -9.81%.

On to `CCc1ccc(OCCCC(=O)Nc2ccc(N3CCCCC3)cc2)cc1`, for which the “activity, negative = inhibition” value was -21.4%. `Cc1nc2cnc(N3CCN(C)CC3)nc2n(Cc2cccs2)c1=O`: the “activity, negative = inhibition” value was 10.7%.
